Experimental findings from PubChem BioAssay (NCATS) are described below.

Structures are written as SMILES. Records with an inconclusive call do not appear. Activity calls are given as the source filed them. Unless noted, the call rests on the fitted dose curve.

In assay [1] the target is Lysosomal acid glucosylceramidase (Homo sapiens) (UniProt P04062). Description: Glucocerebrosidase-p2 (AID 348; in the data active means potency below about 10 µM; further: potency means the concentration at half of the fitted maximal effect). The following applies: purified GBA, blue fluorogenic substrate, 40 min. An outline of the steps:
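Normal human glucocerebrosidase (0.2 nM) with blue fluorogenic substrate (80 uM final) in citrate/phosphate pH 5.9 with 10mM sodium taurocholate, 0.01% tween-20; 40 min RT, NaOH/glycine stop; fluorescence Ex 365/Em 440; AC50 from a titration from 0.6 nM upwards.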

The nature of assay [2]: AP1 Signaling Pathway (AID 357; active means well fitted curve in either direction with a large enough effect, not every such curve was filed as active;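 further: ME-180 reporter cells stimulated with EGF at its EC50 level; on the % scale 0 is the no-effect control and ±100 the full control effect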). Particulars: ME-180 AP-1-bla reporter, EGF-induced, beta-lactamase ratio, 5 h; at 7.69 µM (top of the series) unless noted. An outline of the steps:
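AP-1-bla ME-180 cells, Opti-MEM + 0.5% dialyzed FBS, plated overnight 37 °C. Cpd titration + EC50 EGF, 5 h 37 °C. CCF4 2.5 h RT; ex 405, em 460/530 ratio → %activity, AC50.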

In assay [3] the target is Cytochrome P450 1A2 (Homo sapiens) (UniProt P05177). Put plainly: p450-cyp1a2 (AID 410). Further: potency means the concentration at half of the fitted maximal effect. Particulars: recombinant CYP1A2, luciferin-ME demethylation, luminescence; series mostly up to 57 µM. In short, it runs like this:
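20nM CYP1A2, 100uM Luciferin-ME (=Km), 100mM KPO4; cpd 10 min RT; +NADPH regen, 60 min RT; stop/detect 20 min; luminescence. Normalized to furafylline 57 uM = full inhibition.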

The nature of assay [4]: Stat Signaling Pathway (AID 446; active means well fitted curve in either direction with a large enough effect, not every such curve was filed as active;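 further: ME-180 cervical cancer cells given 40 pM IL-6 alongside compound; SIE-controlled beta-lactamase reporter measured as 460/530 nm FRET emission ratio; on the % scale 0 is the no-effect control and ±100 the full control effect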). Particulars: ME-180 SIE beta-lactamase reporter, IL-6 stimulated, 5 h; at 7.69 µM (top of the series) unless noted. In short, it runs like this:
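FRET read-out (405 nm excitation, 460/530 nm emission) of a beta-lactamase reporter under a STAT-inducible element in ME-180 cervical carcinoma cells. Cells with compound receive 40 pM IL-6 for 5 h. Values are normalised to AC90 stimulation and AC90 JAK-inhibitor controls.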

Assay [5] addresses Glucocorticoid receptor (Homo sapiens) (UniProt P04150). Description: GR-EFC Redistribution (AID 451). Further: potency means the concentration at half of the fitted maximal effect. The following applies: CHO-K1 GR-EFC translocation, beta-gal luminescence, 2 h. In short, it runs like this:
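CHO-K1 cells stably expressing nuclear-localized β-gal enzyme acceptor and GR fused C-terminally to the enzyme donor fragment; ligand-driven nuclear translocation restores β-gal by complementation. Compounds titrated up to 46 uM final, 2 h at 37 °C; luminescence read.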

In assay [6] the target is Mitogen-activated protein kinase 10 (Mus musculus) (UniProt Q61831). Description: JNK3 AlphaScreen Assay (AID 530; active means well fitted curve in either direction with a large enough effect, not every such curve was filed as active;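 further: kinase came from lysate of stimulated human HepG2 cells; signal reports phosphorylation of biotinylated GST-cJun 1-79 at Ser73 with 10 µM ATP; on the % scale 0 is the no-effect control and ±100 the full control effect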). Particulars: JNK3 lysate, c-Jun phosphorylation; series mostly up to 57.1 µM. An outline of the steps:
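Biotinylated GST-cJun(1-79) served as substrate for JNK3 in HepG2 lysates stimulated with IL-1beta and TNF-alpha. ATP was 10 uM final, pH 7.6. Ser73 phosphorylation was quantified by AlphaScreen (680 nm excitation).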
(In Alpha technology, singlet oxygen from a donor bead excites a nearby acceptor bead.)

The target in assay [7] is 3',5'-cyclic-AMP phosphodiesterase 4B (Homo sapiens) (UniProt Q07343). Description: qHTS Assay for Inhibitors of PDE-IV (AID 607; active means well fitted activation curve with a large enough effect in the main read-out, with a control signal flat, not every such curve was filed as active; further: % of control where 0% means no effect). Particulars: HEK293 ACTOne CNG channel cells, membrane potential fluorescence; series mostly up to 22.9 µM. In short, it runs like this: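 Cell-based read-out of cAMP via a modified cyclic nucleotide-gated channel and membrane potential dye (535/590 nm) in HEK293 cells expressing PDE4 endogenously. Compounds tested up to 22.9 uM final; 100 uM RO 20-1724 reference.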
On the technique in general: Quantitative high-throughput screening tests each substance at several concentrations.

In assay [8] the target is Cytochrome P450 2C19 (Homo sapiens) (UniProt P33261). Put plainly: qHTS Assay for Inhibitors and Substrates of Cytochrome P450 2C19 (AID 899; active means well fitted curve in the direction sought with a large enough effect; an effect the other way counts as inactive or inconclusive; further: potency means the concentration at half of the fitted maximal effect; nearly all actives have a fitted effect of over 60% in size). Particulars: recombinant CYP2C19, luciferin-H EGE luminescence; series mostly up to 57.1 µM. An outline of the steps:
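In 50mM KPO4, the reaction held 5nM enzyme and KM-level (10uM) Luciferin-H EGE; it ran 60 min at 37C after NADPH regeneration and a 10 min compound preincubation. Luminescence values were scaled to 57uM ketoconazole as complete inhibition.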

Assay [9] in a line: qHTS Assay for Identification of Small Molecule Agonists for Hypoxia Response Element Signaling Pathway (AID 914; active means well fitted activation curve with a large enough effect in the signal ratio, with a control signal flat, not every such curve was filed as active; the % refers to the signal ratio; further: % of control where 0% means no effect). Particulars: ME-180 (cervical carcinoma) HRE-bla reporter, beta-lactamase ratio, CoCl2, 17 h; activation: stronger effect = higher value. An outline of the steps:
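Positive modulation of EC50 CoCl2-induced hypoxia response element signaling is measured in ME-180 cells with a beta-lactamase reporter. Compounds are titrated, incubation runs 17 hours, and %Activity derives from the blue/green ratio.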

Assay [10] in a line: qHTS Assay for Lipid Storage Modulators (AID 1519). The following applies: Drosophila S3 cells, BODIPY lipid droplet/cell ratio, laser cytometry, cells loaded with oleic acid; for activity change, negative = inhibition: at 57.5 µM (top of the series). In short, it runs like this:
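Cells seeded at 5,000 per well were treated with compounds over a concentration series and loaded with oleic acid (400 uM, as added). Lipid droplet fluorescence (488 nm excitation, 500-530 nm channel) was read by laser-scanning cytometry and normalized to 20 uM Triacsin C.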

Assay [11] can be described thus: Primary qHTS for small molecule stabilizers of the endoplasmic reticulum resident proteome: Secreted ER Calcium Modulated Protein (SERCaMP) assay (AID 1508630; active means well fitted curve in the direction sought with a large enough effect; an effect the other way counts as inactive or inconclusive; further: on the % scale 0 is the no-effect control and ±100 the full control effect). Particulars: SH-SY5Y GLuc-SERCaMP (Gaussia luciferase released on ER calcium loss) secretion, thapsigargin, luminescence; series mostly up to 38.4 µM. In short, it runs like this: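 The SH-SY5Y reporter protocol was run at 3 concentrations up to 38.3 uM (primary) or 11 concentrations (follow-up): 16 h compound, 100 nM thapsigargin for 4 h, then extracellular luciferase luminescence.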

The target in assay [12] is Cytochrome P450 3A4 (Homo sapiens) (UniProt P08684). Description: qHTS Assay for Activators of Cytochrome P450 3A4 (AID 885; active means well fitted curve in the direction sought with a large enough effect; an effect the other way counts as inactive or inconclusive; further: nearly all actives have a fitted effect of over 65% in size). The following applies: recombinant CYP3A4, Luciferin-PPXE luminescence, 60 min; series mostly up to 57.1 µM. An outline of the steps: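 Luminescent readout of luciferin formed from 25 uM Luciferin-PPXE (KM level) by 20 nM CYP3A4 in 200 mM KPO4, with 60 min NADPH-driven reaction at room temperature after 10 min compound exposure. Ketoconazole (57 uM) defined 100% inhibition.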

In assay [13] the target is Cytochrome P450 2D6 (Homo sapiens) (UniProt P10635). Description: qHTS Assay for Inhibitors and Substrates of Cytochrome P450 2D6 (AID 891; active means well fitted curve in the direction sought with a large enough effect; an effect the other way counts as inactive or inconclusive; further: potency means the concentration at half of the fitted maximal effect; nearly all actives have a fitted effect of over 60% in size). Particulars: recombinant CYP2D6, luciferin-ME EGE luminescence; series mostly up to 57.1 µM. An outline of the steps: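 Luminescent read-out of luciferin formed by 5 nM human CYP2D6 demethylating 30 uM Luciferin-ME EGE (Km level) over 60 min at room temperature after NADPH regeneration addition. Data normalized to full inhibition by 1.43 uM quinidine.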

Setting [14] is: measured here: cell count channel max response.
[15] abbreviates: measured here: lipid channel max response.

Lysosomal acid glucosylceramidase (Homo sapiens), sequence (P04062 whole entry, looked up): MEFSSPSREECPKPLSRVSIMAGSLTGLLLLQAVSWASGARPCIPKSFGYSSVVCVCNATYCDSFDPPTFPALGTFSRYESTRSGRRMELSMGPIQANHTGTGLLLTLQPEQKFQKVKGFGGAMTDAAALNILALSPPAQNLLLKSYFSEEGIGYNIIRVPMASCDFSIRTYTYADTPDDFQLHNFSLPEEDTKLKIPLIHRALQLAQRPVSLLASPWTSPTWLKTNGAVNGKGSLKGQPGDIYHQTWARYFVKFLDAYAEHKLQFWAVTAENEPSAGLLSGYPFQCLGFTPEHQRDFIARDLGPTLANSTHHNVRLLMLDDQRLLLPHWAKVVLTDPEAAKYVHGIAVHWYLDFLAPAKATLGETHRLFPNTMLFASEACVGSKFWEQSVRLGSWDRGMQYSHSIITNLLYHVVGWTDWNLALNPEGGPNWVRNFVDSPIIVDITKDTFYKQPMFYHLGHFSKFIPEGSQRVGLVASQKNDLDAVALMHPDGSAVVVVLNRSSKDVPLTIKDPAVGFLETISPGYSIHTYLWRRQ
Glucocorticoid receptor (Homo sapiens), sequence (P04150 whole entry, looked up, the tested form may be a part): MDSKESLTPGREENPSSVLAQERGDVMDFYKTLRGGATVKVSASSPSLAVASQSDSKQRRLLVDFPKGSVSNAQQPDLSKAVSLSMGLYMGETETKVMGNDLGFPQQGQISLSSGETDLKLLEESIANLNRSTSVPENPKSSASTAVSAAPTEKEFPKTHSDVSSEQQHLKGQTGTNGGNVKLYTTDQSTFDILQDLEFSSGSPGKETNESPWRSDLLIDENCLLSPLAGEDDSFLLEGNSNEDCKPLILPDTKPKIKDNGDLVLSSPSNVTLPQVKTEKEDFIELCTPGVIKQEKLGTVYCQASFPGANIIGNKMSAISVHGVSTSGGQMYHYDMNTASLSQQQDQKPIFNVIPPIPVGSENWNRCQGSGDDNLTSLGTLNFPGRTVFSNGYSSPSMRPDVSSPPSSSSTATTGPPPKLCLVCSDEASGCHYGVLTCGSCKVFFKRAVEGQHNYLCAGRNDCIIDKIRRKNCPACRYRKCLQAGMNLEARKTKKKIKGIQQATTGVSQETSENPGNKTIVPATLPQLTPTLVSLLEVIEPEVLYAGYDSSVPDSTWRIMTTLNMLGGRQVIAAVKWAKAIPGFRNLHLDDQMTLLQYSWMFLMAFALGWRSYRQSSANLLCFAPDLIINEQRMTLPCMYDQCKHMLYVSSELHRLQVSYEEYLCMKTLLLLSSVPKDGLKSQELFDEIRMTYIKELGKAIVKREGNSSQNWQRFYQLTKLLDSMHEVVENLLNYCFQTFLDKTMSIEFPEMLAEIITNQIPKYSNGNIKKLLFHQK
3',5'-cyclic-AMP phosphodiesterase 4B (Homo sapiens), sequence (Q07343 whole entry, looked up): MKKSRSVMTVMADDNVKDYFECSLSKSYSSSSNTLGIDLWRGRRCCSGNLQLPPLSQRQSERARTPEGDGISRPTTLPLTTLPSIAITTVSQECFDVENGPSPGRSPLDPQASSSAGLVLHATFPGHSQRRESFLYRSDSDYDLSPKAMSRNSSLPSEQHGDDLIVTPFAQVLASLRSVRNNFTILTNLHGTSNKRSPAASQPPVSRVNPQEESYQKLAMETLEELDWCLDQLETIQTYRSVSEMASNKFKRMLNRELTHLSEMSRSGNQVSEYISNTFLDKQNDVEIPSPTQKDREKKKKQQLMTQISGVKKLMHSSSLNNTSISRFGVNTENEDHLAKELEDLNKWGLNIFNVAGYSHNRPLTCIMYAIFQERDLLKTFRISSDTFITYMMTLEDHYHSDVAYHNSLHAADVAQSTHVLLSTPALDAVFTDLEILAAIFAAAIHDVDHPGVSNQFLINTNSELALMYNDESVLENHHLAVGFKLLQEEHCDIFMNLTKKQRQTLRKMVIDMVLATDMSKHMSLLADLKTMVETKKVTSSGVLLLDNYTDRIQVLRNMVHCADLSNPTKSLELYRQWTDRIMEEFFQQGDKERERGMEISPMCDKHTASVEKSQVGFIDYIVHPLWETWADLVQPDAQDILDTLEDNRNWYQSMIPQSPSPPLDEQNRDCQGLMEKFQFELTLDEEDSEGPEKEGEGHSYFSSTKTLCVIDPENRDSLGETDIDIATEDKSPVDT
Cytochrome P450 3A4 (Homo sapiens), sequence (P08684 whole entry, looked up): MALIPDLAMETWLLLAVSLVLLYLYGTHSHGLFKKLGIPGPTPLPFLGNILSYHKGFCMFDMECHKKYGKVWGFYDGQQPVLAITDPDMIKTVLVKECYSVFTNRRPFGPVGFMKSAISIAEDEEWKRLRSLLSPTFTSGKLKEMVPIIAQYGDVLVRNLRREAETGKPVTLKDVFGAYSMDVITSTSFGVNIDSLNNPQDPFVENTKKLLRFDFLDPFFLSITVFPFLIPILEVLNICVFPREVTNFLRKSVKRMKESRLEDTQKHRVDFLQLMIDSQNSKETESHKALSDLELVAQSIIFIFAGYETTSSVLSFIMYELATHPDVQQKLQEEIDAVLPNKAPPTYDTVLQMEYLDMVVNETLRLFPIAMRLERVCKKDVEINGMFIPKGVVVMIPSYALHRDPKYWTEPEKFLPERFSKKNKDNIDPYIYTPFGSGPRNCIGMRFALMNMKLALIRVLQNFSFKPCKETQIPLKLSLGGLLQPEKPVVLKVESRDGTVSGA
Cytochrome P450 1A2 (Homo sapiens), sequence (P05177 whole entry, looked up): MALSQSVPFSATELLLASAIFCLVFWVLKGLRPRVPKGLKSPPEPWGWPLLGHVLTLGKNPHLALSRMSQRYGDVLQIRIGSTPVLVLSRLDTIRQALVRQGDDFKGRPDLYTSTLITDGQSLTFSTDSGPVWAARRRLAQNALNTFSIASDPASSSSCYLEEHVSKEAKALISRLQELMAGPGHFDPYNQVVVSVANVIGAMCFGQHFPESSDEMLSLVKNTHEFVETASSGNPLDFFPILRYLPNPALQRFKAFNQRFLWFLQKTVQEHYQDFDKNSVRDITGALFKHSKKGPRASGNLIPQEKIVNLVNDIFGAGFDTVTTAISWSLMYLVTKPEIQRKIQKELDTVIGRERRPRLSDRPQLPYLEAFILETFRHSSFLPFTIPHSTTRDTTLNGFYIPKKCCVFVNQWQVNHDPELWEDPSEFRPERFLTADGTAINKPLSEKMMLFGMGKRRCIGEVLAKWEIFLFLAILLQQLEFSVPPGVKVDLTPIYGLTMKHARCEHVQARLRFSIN
Cytochrome P450 2D6 (Homo sapiens), sequence (P10635 whole entry, looked up): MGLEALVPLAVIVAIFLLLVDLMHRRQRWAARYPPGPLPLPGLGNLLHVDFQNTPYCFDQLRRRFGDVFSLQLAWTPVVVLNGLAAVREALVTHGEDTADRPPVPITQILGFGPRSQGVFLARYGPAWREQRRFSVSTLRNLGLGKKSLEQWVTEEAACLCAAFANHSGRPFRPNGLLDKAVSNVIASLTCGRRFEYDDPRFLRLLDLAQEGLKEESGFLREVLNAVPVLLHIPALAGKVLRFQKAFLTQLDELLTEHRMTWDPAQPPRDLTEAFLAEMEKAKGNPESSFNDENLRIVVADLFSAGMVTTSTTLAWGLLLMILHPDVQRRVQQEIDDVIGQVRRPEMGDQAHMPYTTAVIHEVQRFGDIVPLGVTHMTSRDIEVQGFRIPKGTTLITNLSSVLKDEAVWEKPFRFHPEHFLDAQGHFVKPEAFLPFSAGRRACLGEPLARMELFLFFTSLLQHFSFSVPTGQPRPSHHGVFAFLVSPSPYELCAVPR
Cytochrome P450 2C19 (Homo sapiens), sequence (P33261 whole entry, looked up): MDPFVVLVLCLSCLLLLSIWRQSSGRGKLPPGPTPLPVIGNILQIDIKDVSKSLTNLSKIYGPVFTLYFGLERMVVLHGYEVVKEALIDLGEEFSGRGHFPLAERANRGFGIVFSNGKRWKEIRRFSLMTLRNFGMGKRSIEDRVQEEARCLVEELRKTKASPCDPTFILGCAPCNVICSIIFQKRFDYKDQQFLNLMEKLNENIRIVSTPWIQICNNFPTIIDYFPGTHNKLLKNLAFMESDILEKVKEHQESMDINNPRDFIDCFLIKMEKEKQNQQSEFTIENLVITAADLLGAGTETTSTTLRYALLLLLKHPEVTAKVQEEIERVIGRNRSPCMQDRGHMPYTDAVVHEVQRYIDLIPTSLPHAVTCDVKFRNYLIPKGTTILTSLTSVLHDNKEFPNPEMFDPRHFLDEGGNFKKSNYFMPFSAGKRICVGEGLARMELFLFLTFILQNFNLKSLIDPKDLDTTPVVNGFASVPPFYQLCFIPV

For the compound `O=S(=O)(c1ccccc1)N1CCC2(CCCN(c3ccccn3)C2)CC1`, the Potency in [1] was > 11.4 µM (inactive); in assay [3] it was 7.94 µM (active); in assay [5], > 46 µM (inactive); in assay [8], 0.158 µM (active). The activity change, negative = inhibition in assay [2] is -6.83% (inactive); in assay [10], 5.71% (inactive). Moreover, the activity, negative = inhibition in [4] is -6.34% (inactive). Also, the Potency entry in [6] and in assay [7] was “inactive” each time. In assay [9], the activation was -11.6% (inactive). Besides, the max response in [10] (setting [14]) is 17.9%; in [10] (setting [15]), 25.4%. In addition, in assay [11], the result was inactive.

`N#Cc1cccc(NC(=O)N2CC3(CCN(C(=O)c4cc(C(F)(F)F)cc(C(F)(F)F)c4)CC3)C2)c1`: the Potency was > 11.4 µM (inactive) in [1], 12.6 µM (active) in assay [3] and > 46 µM (inactive) in [5]. In addition, the activity change, negative = inhibition in [2] is -13.9% (inactive); in [10], -0.946% (inactive). Further, the activity, negative = inhibition in [4] was -7.2% (inactive). Besides, the Potency result in assay [6], in assay [7] and in assay [12] was “inactive” each time. The max response in assay [10] (setting [14]) was determined as 14%; in assay [10] (setting [15]), 14.4%. The outcome in assay [11] was inactive.

As for `O=C(c1cccc(F)c1)N1CCC2(CC1)CN(Cc1ccccc1)C2`, the Potency in [1] was > 11.4 µM (inactive); in assay [5] it was > 46 µM (inactive); in [13], 5.01 µM (active). Besides, the activity change, negative = inhibition is 0.919% (inactive) in assay [2] and -1.4% (inactive) in assay [10]. Also, the Potency entry in assay [3], in assay [6] and in assay [7] was “inactive” throughout. Besides, in assay [4], the activity, negative = inhibition was 0.079% (inactive). The results for the max response in assay [10] (setting [14]) and in assay [10] (setting [15]) were -5.75% and -4.23%, respectively. Besides, the outcome in assay [11] was inactive.

`CC(C)CN1CCCC2(CCN(C(=O)c3cc(C(F)(F)F)cc(C(F)(F)F)c3)CC2)C1`: the values for the Potency in assay [1], in assay [3] and in [5] were > 11.4 µM (inactive), 12.6 µM (active) and > 46 µM (inactive), respectively. For the same compound, the activity change, negative = inhibition in assay [2] was -4.78% (inactive); in [10] it was 2.29% (inactive). The activity, negative = inhibition in assay [4] is -8.44% (inactive). For the same compound, the Potency result in assay [6] and in assay [12] was “inactive” in each case. Also, the activation in assay [9] is -20.4% (inactive). Further, the max response in assay [10] (setting [14]) came out at 11.6%; in assay [10] (setting [15]), 17.9%. Further, in assay [11], the outcome was inactive.

In the case of `O=S(=O)(c1ccccc1)N1CCC2(CCN(Cc3ccccc3)CC2)CC1`, the Potency is > 11.4 µM (inactive) in assay [1] and > 46 µM (inactive) in assay [5]. The activity change, negative = inhibition in assay [2] is 5.55% (inactive); in assay [10], 3.53% (inactive). Moreover, the Potency entry in assay [3], in assay [6] and in assay [7] was “inactive” each time. In [4], the activity, negative = inhibition was 1.04% (inactive). Also, in assay [9], the activation was 14.1% (inactive). Besides, the figures for the max response in [10] (setting [14]) and in assay [10] (setting [15]) were 18.1% and 22.9%, respectively. Further, in assay [11], the outcome was inactive.

For `O=C(c1ccco1)N1CCC[C@@]2(CCN(C(c3ccccc3)c3ccccc3)C2)C1`, the Potency is > 11.4 µM (inactive) in assay [1], 25.1 µM (active) in assay [3], > 46 µM (inactive) in assay [5] and 3.16 µM (active) in [13]. The activity change, negative = inhibition is -9.33% (inactive) in assay [2] and -15.2% (inactive) in assay [10]. Also, in assay [4], the activity, negative = inhibition was 3.09% (inactive). The Potency result in [6], in assay [7] and in assay [12] was “inactive” throughout. In addition, the max response is -10.5% in assay [10] (setting [14]) and -26.4% in assay [10] (setting [15]). The result in assay [11] was inactive.
